Source: the supplement of paper PMC3334620
In all, about 33,000 sequences were measured (“E-score (-0.5 to 0.5)”: median about -0.013, highest 2% from about 0.3 on). This excerpt belongs to a sample that is enriched for the highest values.

These sequences were tested against T1, Msn1 (UniProt P22148) (assay: PBM E-score (8-mer binding enrichment) (E-score (-0.5 to 0.5)); higher = stronger / more preferred TF binding). Conditions: protein concentration: 200 nM; construct: GST-full length.
T1 sequence: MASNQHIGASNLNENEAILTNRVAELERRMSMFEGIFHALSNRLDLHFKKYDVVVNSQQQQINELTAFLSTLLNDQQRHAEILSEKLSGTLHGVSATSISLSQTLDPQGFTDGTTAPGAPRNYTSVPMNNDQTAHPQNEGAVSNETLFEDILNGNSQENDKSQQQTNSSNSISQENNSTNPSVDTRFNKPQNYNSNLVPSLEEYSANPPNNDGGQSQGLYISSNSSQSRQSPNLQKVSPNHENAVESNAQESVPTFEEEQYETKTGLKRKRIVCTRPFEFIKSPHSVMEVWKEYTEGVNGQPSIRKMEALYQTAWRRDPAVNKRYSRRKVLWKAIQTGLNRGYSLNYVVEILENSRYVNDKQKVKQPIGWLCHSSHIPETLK
Summary of the method: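 Each ungapped eight-base word and its reverse complement, pooled, received an E-score from the Universal PBM Analysis Suite. Underlying scans, normalised with masliner, recorded fluorescent anti-GST bound to GST-tagged yeast transcription factors. These were applied at about 100-200 nM to universal all-10-mer Agilent arrays double-stranded by primer extension.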

| Sequence | PBM E-score |
| --- | --- |
| AAACATAC | -0.0227 |
| CAGGACAA | 0.481 |
| CAGAGGAC | 0.0901 |
| ACAAATAA | 0.307 |
| CACCTTCG | -0.0896 |
| ATAGGCCA | -0.0607 |
| GCCCTTTA | -0.318 |
| CGAATGTC | 0.386 |
| CAAGGACC | 0.0568 |
| CCGCTCGA | -0.143 |
| TAGGTAGA | 0.0723 |
| AAACATGT | 0.17 |
| GATGGGGA | -0.143 |
| CGCACTTA | -0.0705 |
| CATAGACC | -0.0541 |
| ATTGTCTG | 0.34 |
| CCGCCAGG | -0.117 |
| AATGTCTC | 0.463 |
| ATGTCAGA | 0.265 |
| CAAGATGG | -0.0978 |
| ATGTGTCG | 0.194 |
| TACATGAA | 0.117 |
| ATTGGAAG | -0.0559 |
| CGCATTTA | 0.193 |
| GGTCTAAA | -0.0883 |

| Sequence | PBM E-score |
| --- | --- |
| GAGTACTA | 0.198 |
| TTACATAA | 0.0155 |
| GCTTGTCA | 0.209 |
| CTGTGAAA | 0.2 |
| CCAGCCCC | -0.304 |
| ATACACTG | 0.0602 |
| AGGGGCAG | -0.13 |
| AAAAATTC | 0.182 |
| GTGACAAC | 0.139 |
| GCTACCGA | -0.00569 |
| CTTTGCTA | -0.0573 |
| CTCTGAGA | -0.0856 |
| GACAATCA | 0.217 |
| CGATATCG | 0.0659 |
| ATTAGACA | 0.295 |
| GAGACGAA | -0.0182 |
| CGGATGTC | 0.348 |
| GCGACAGA | 0.144 |
| CCTTGCCG | -0.0395 |
| GTGGACTA | 0.144 |
| AGCGAACG | -0.274 |
| CGTCTGCA | 0.0663 |
| TGAGACCA | -0.0631 |
| CATAGTAG | 0.0607 |
| GTGTACAC | 0.162 |

| Sequence | PBM E-score |
| --- | --- |
| TACTAATA | 0.0704 |
| ACCCGAAG | -0.0262 |
| AAAGCACG | 0.0204 |
| GTTACAAA | 0.158 |
| CCATGTCA | 0.164 |
| TGTCGCAA | 0.324 |
| AAATTTGG | 0.104 |
| CTGTCCAA | 0.287 |
| ATGTCACA | 0.363 |
| ATAGACAA | 0.41 |
| ATCCTTAA | -0.126 |
| ACGACATC | 0.163 |
| AACATAAA | 0.0678 |
| AAAAGTAC | 0.366 |
| AAAAAATC | 0.105 |
| ATCCGGAA | 0.215 |
| CTGGTCGC | -0.0171 |
| TGATGACA | 0.299 |
| TCCACGGA | 0.299 |
| AGACATCG | 0.226 |
| ATCCGAAC | -0.00081 |
| CCAAAAGC | 0.0259 |
| CATATGAC | 0.143 |
| TACAGGAA | 0.0582 |
| ACGGGCGG | -0.141 |

| Sequence | PBM E-score |
| --- | --- |
| AGACAACT | 0.147 |
| ATGTAAAG | -0.0428 |
| ATTCGGAG | 0.0972 |
| AAGGACAA | 0.485 |
| CTGAGCGA | 0.0585 |
| CTTCATCA | -0.143 |
| GTACGACA | 0.345 |
| GTTAAGAA | -0.0961 |
| GGTGCTAC | -0.204 |
| GACATGGA | 0.342 |
| GCAAATGA | -0.0127 |
| CGACAGGC | -0.152 |
| AGATCGCT | -0.0127 |
| AATTTGTG | 0.186 |
| ATAAGGAC | 0.369 |
| AACATTAA | 0.158 |
| AGAGCGAA | -0.00578 |
| AAGGAGAT | -0.164 |
| ACATGACA | 0.297 |
| CCCCAATA | -0.122 |
| CCAACGGA | -0.08 |
| ATCCGAAA | 0.057 |
| AAGTACGG | 0.0556 |
| ACAAACGA | 0.331 |
| CGGGACAC | 0.376 |

| Sequence | PBM E-score |
| --- | --- |
| AAGCAAGT | 0.00084 |
| CAATTGTC | 0.445 |
| CCCATGTA | 0.0749 |
| CTTGTCGA | 0.0891 |
| ATTCCGGA | 0.313 |
| ATGTCCAA | 0.485 |
| TCGACGAA | 0.118 |
| ACTTGTGA | -0.103 |
| CAGTTGTC | 0.32 |
| ATGGGTAA | 0.0578 |
| CAGACAAG | 0.28 |
| ATCGCGTA | -0.176 |
| AAACTGCT | -0.222 |
| AAGGCCAA | -0.2 |
| CTACACGC | -0.145 |
| ATCCCGAT | 0.125 |
| CTGTCTCA | 0.087 |
| TGGCTACA | 0.0201 |
| AATGTCGA | 0.299 |
| ATGTCCGG | 0.457 |
| ACGACTCC | -0.181 |
| CGAGACAG | -0.00132 |
| TGAGGACA | 0.46 |
| CTGCTCAA | 0.0116 |
| AGCTTAAT | -0.00074 |

| Sequence | PBM E-score |
| --- | --- |
| GGGGGAAC | -0.456 |
| GCAAGGAA | -0.122 |
| TGAGTGAA | -0.115 |
| GGGGACAC | 0.28 |
| GACATAAA | 0.44 |
| AGCGTGTC | 0.0384 |
| CTCGCGAC | 0.0116 |
| AGGACGTC | 0.177 |
| GTAGGATA | -0.0803 |
| CTAGGACC | -0.0875 |
| CTCGCCCC | -0.302 |
| CATGACAC | 0.193 |
| ATATTCGG | 0.11 |
| GGGACATA | 0.488 |
| TTGAGCAA | -0.0524 |
| CTGTGACC | -0.115 |
| AGACATTG | 0.402 |
| ATATGGAC | 0.356 |
| ACGAGGAT | -0.178 |
| GTAGCGCA | -0.107 |
| CCGCTGAG | 0.00458 |
| CCGTCCAG | -0.00159 |
| AAAAGACC | 0.00338 |
| CGCTTGTA | 0.211 |
| CGGCCACG | -0.189 |

| Sequence | PBM E-score |
| --- | --- |
| TCGGGACA | 0.456 |
| GTGACTGA | 0.0999 |
| GCGTCTAC | -0.0433 |
| CACACTGG | -0.259 |
| GCACATTA | -0.0601 |
| TATTTTGA | 0.033 |
| AGTGTCTC | 0.0356 |
| AAGGACTG | -0.0408 |
| AGACATGA | 0.226 |
| AGGGTCGC | -0.229 |
| GACTGCAA | -0.16 |
| ACATATGC | -0.0219 |
| ACAAAAGC | 0.364 |
| AGCGAAAG | 0.00846 |
| CCCAAGGG | -0.22 |
| ATCACCTA | 0.0704 |
| GAAATGGA | -0.0913 |
| GGTGTCGA | -0.0245 |
| AAGGGCAG | -0.102 |
| CCTGGACA | 0.417 |
| AAAAATGA | 0.143 |
| ATGTCCAC | 0.446 |
